In PubChem BioAssay AID1159580 (chemical genetic matrix, 2015):
“And” between values parts separate entries of the source, which are not always exact repeats. Equal values may be shown once. About 2,000 (36%) of roughly 5,500 compounds were called active. Roughly 18% stayed inconclusive and do not appear here. Cut-off read from the data, not from the text of the source: active = normalized growth mostly below about 0.91 (no sharp cut-off); inconclusive = no clear call, values can overlap the other calls; inactive = mostly above about 0.92. The list shows a part of the results.

Assay: chemical genetic growth profiling, strain panel (AID 1159580);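 note: tested at 20 µM; growth read once vehicle control cultures reached saturation at 30 °C; 1 = growth at the plate median or of vehicle wells; lower values mean less growth of the strain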
Conditions: S. cerevisiae deletion strains, growth OD
[1] = locus YAL013W, strain DEP1, hits give low values
[2] = locus YMR307W, strain GAS1, hits give low values
[3] = locus YNL322C, strain KRE1, hits give low values

Measured: normalized growth

COc1ccc(/C=C/C(=O)O)cc1OC
active: locus YDL074C, strain BRE1, hits give low values 1.4 [resistant] | locus YGL248W, strain PDE1, hits give low values 1.12 [resistant] | locus YIL073C, strain SPO22, hits give low values 1.55 [resistant] | locus YLR039C, strain RIC1, hits give low values 1.42 [resistant] | [2] 1.53 [resistant] | locus YOL006C, strain TOP1, hits give low values 1.83 [resistant]
inactive: [1] 1 | locus YAL021C, strain ccr4, hits give low values 1.04 | locus YAL026C, strain drs2, hits give low values 0.99 | locus YAL030W, strain snc1, hits give low values 0.999 | locus YBL061C, strain skt5, hits give low values 0.987 | locus YBR009C, strain hhf1, hits give low values 1.01 | locus YBR021W, strain FUR4, hits give low values 1.04 | locus YBR023C, strain chs3, hits give low values 1.01 | locus YBR171W, strain sec66, hits give low values 0.965 | locus YBR229C, strain ROT2, hits give low values 1.02 | locus YBR231C, strain swc5, hits give low values 0.981 | locus YBR279W, strain paf1, hits give low values 1 | locus YCL011C, strain gbp2, hits give low values 0.991 | locus YCL016C, strain dcc1, hits give low values 1.04 | locus YCL029C, strain bik1, hits give low values 1.02 | locus YCL061C, strain MRC1, hits give low values 0.995 | locus YCL069W, strain vba3, hits give low values 0.955 | locus YCR088W, strain abp1, hits give low values 0.984 | locus YDL005C, strain med2, hits give low values 0.979 | locus YDL035C, strain GPR1, hits give low values 1.14 | locus YDL040C, strain nat1, hits give low values 0.991 | locus YDL101C, strain DUN1, hits give low values 1 | locus YDL134C, strain PPH21, hits give low values 1.06 | locus YDL185W, strain tfp1, hits give low values 1 | locus YDL192W, strain arf1, hits give low values 1.03 | locus YDR001C, strain nth1, hits give low values 0.981 | locus YDR069C, strain doa4, hits give low values 0.97 | locus YDR101C, strain arx1, hits give low values 1.01 | locus YDR137W, strain rgp1, hits give low values 1.02 | locus YDR159W, strain sac3, hits give low values 0.94 | locus YDR162C, strain NBP2, hits give low values 1.13 | locus YDR195W, strain ref2 0.961 | locus YDR297W, strain sur2, hits give low values 0.984 | locus YDR318W, strain mcm21, hits give low values 1.03 | locus YDR334W, strain swr1, hits give low values 0.975 | locus YDR335W, strain msn5, hits give low values 0.984 | locus YDR388W, hits give low values 1.01 | locus YDR392W, strain spt3, hits give low values 0.943 | locus YDR502C, strain sam2, hits give low values 1.03 | locus YEL003W, strain gim4, hits give low values 0.981 | locus YEL037C, strain rad23, hits give low values 0.981 | locus YEL061C, strain CIN8 (second series), hits give low values 0.976 | locus YEL061C, strain CIN8, hits give low values 1.01 | locus YER015W, strain faa2, hits give low values 1 | locus YER016W, strain bim1, hits give low values 0.991 | locus YER110C, hits give low values 1 | locus YER111C, strain swi4, hits give low values 0.974 | locus YER155C, strain BEM2 (second series), hits give low values 0.958 | locus YER155C, strain BEM2, hits give low values 1.01 | locus YER167W, strain BCK2, hits give low values 1.01 | locus YFR010W, strain ubp6, hits give low values 0.955 | locus YGL078C, strain dbp3, hits give low values 1 | locus YGL086W, strain mad1, hits give low values 1.01 | locus YGL167C, strain pmr1, hits give low values 0.999 | locus YGL173C, strain kem1, hits give low values 0.979 | locus YGL227W, strain vid30, hits give low values 0.984 | locus YGL240W, strain doc1, hits give low values 0.989 | locus YGL253W, strain hxk2, hits give low values 0.942 | locus YGR078C, strain PAC10, hits give low values 1.09 | locus YGR135W, strain pre9, hits give low values 1.04 | locus YGR252W, strain gcn5, hits give low values 1.19 | locus YHR013C, strain ard1, hits give low values 0.993 | locus YHR027C, strain rpn1, hits give low values 0.992 | locus YHR030C, strain SLT2, hits give low values 0.949 | locus YHR079C, strain IRE1 (second series), hits give low values 0.998 | locus YHR079C, strain IRE1, hits give low values 0.958 | locus YHR094C, strain hxt1, hits give low values 0.996 | locus YHR129C, strain ARP1, hits give low values 1.02 | locus YHR142W, strain chs7, hits give low values 0.993 | locus YHR200W, strain rpn10, hits give low values 0.999 | locus YIL066C, strain RNR3, hits give low values 1.01 | locus YIL125W, strain kgd1, hits give low values 1.02 | locus YIR030C, strain dcg1, hits give low values 0.998 | locus YJL092W, strain hpr5, hits give low values 0.974 | locus YJL095W, strain BCK1 (second series), hits give low values 0.981 | locus YJL095W, strain BCK1, hits give low values 0.972 and 1.18 | locus YJL115W, strain asf1, hits give low values 0.998 | locus YJL129C, strain trk1, hits give low values 0.968 | locus YJL134W, strain LCB3, hits give low values 1.01 | locus YJL154C, strain vps35, hits give low values 0.976 | locus YJL164C, strain tpk1, hits give low values 1.03 | locus YJL166W, strain qcr8, hits give low values 0.999 | locus YJL168C, strain set2, hits give low values 1.01 | locus YJL187C, strain SWE1 (second series), hits give low values 1.03 | locus YJL187C, strain SWE1, hits give low values 1.01 | locus YJR043C, strain POL32, hits give low values 1.06 | locus YJR066W, strain TOR1, hits give low values 0.907 | locus YKL009W, strain mrt4, hits give low values 0.971 | locus YKL068W, hits give low values 0.988 | locus YKL085W, strain MDH1 (second series), hits give low values 1 | locus YKL085W, strain MDH1, hits give low values 1 | locus YKL160W, strain elf1, hits give low values 1.04 | locus YKR001C, strain vps1, hits give low values 1.08 | locus YKR026C, strain gcn3, hits give low values 0.963 | locus YKR091W, strain srl3, hits give low values 1.01 | locus YLL001W, strain dnm1, hits give low values 0.976 | locus YLL026W, hits give low values 0.997 | locus YLL041C, strain sdh2, hits give low values 0.992 | locus YLR027C, strain aat2, hits give low values 1 | locus YLR058C, strain SHM2, hits give low values 1.01 | locus YLR102C, strain apc9, hits give low values 0.996 | locus YLR113W, strain HOG1, hits give low values 0.968 | locus YLR221C, strain rsa3, hits give low values 0.95 | locus YLR258W, strain gsy2, hits give low values 1.02 | locus YLR262C, strain YPT6 (second series), hits give low values 0.995 | locus YLR268W, strain sec22, hits give low values 1.05 | locus YLR320W, strain mms22, hits give low values 0.99 | locus YLR342W, strain FKS1 (second series), hits give low values 1.01 | locus YLR342W, strain FKS1, hits give low values 1.01 | locus YLR357W, strain rsc2, hits give low values 0.988 | locus YLR370C, strain arc18, hits give low values 0.971 | locus YLR371W, strain rom2, hits give low values 1.02 | locus YLR384C, strain iki3, hits give low values 0.998 | locus YML016C, strain PPZ1, hits give low values 1 | locus YML032C, strain rad52, hits give low values 1.02 | locus YML120C, strain ndi1, hits give low values 1.01 | locus YML124C, strain tub3, hits give low values 0.994 | locus YMR058W, strain fet3, hits give low values 0.991 | locus YMR078C, strain ctf18, hits give low values 1.01 | locus YMR125W, strain sto1, hits give low values 0.974 | locus YMR129W, hits give low values 1 | locus YMR205C, strain PFK2, hits give low values 1.05 | locus YMR223W, strain ubp8, hits give low values 1.03 | locus YMR231W, strain pep5, hits give low values 0.965 | locus YNL067W, strain RPL9B, hits give low values 1 | locus YNL071W, strain lat1, hits give low values 0.998 | locus YNL128W, strain TEP1, hits give low values 1.02 | locus YNL183C, strain NPR1, hits give low values 0.904 | locus YNL209W, strain ssb2, hits give low values 1.01 | locus YNL233W, strain BNI4, hits give low values 1.12 | locus YNL248C, strain rpa49, hits give low values 0.958 | locus YNL250W, strain rad50, hits give low values 1.03 | locus YNL271C, strain bni1, hits give low values 1.02 | locus YNL298W, strain CLA4, hits give low values 1.05 | locus YNL307C, strain MCK1, hits give low values 1.01 | locus YNL322C, strain KRE1 (second series), hits give low values 0.981 | [3] 1.01 | locus YNR049C, strain mso1, hits give low values 0.99 | locus YNR052C, strain pop2, hits give low values 1.02 | locus YOL012C, strain htz1 1.37 | locus YOL147C, strain pex11, hits give low values 1.01 | locus YOR001W, strain rrp6, hits give low values 0.926 | locus YOR061W, strain CKA2, hits give low values 0.995 | locus YOR069W, strain VPS5, hits give low values 1.01 | locus YOR070C, strain gyp1, hits give low values 0.999 | locus YOR080W, strain dia2, hits give low values 0.978 | locus YOR083W, strain WHI5, hits give low values 1.04 | locus YOR106W, strain vam3, hits give low values 1.02 | locus YOR136W, strain idh2, hits give low values 1.01 | locus YOR144C, strain elg1, hits give low values 1 | locus YOR184W, strain ser1, hits give low values 1.08 | locus YOR231W, strain MKK1, hits give low values 0.944 | locus YOR265W, strain rbl2, hits give low values 0.991 | locus YOR270C, strain vph1, hits give low values 0.977 | locus YOR290C, strain snf2, hits give low values 1.04 | locus YOR316C, strain cot1, hits give low values 1.01 | locus YPL051W, strain arl3, hits give low values 0.98 | locus YPL078C, strain atp4, hits give low values 1.03 | locus YPL106C, strain sse1, hits give low values 1.04 | locus YPL240C, strain hsp82, hits give low values 0.986 | locus YPL256C, strain CLN2, hits give low values 0.968 | locus YPR119W, strain clb2, hits give low values 1.01 | locus YPR141C, strain kar3, hits give low values 1 | locus YPR163C, strain tif3, hits give low values 1.02 | locus YPR167C, strain met16, hits give low values 1.03 | strain wtn01, hits give low values 1.02

COc1ccc(/C=C/C(=O)Nc2ccccc2C(=O)O)cc1OC
inactive: [1] 1.03 | locus YAL040C, strain CLN3, hits give low values 0.97 | locus YCL061C, strain MRC1 (second series), hits give low values 0.99 | locus YDR150W, strain NUM1, hits give low values 0.994 | locus YDR363W, strain ESC2, hits give low values 1.01 | locus YER002W, strain NOP16, hits give low values 0.985 | locus YMR263W, strain SAP30, hits give low values 0.996 | [2] 1.01 | locus YNL175C, strain NOP13, hits give low values 0.979 | locus YNL197C, strain WHI3, hits give low values 0.964 | locus YNL224C, strain SQS1, hits give low values 0.999 | [3] 1.02 | locus YOR083W, strain WHI5 (second series), hits give low values 0.964 | locus YPL055C, strain LGE1, hits give low values 1.05 | locus YPL241C, strain CIN2, hits give low values 0.991
